CYP2C19 inhib: inhibitors of human CYP2C19. inhibition, % at 5 µM. hit rate 21% among 96,000. P33261. CYP2C19 Supersomes, luciferin-H EGE luminescence, 30 min;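 active = CYP2C19 inhibition above a set limit at 5 µM in the primary screen, cut at about 50% in these data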
Target sequence (P33261 whole entry, looked up): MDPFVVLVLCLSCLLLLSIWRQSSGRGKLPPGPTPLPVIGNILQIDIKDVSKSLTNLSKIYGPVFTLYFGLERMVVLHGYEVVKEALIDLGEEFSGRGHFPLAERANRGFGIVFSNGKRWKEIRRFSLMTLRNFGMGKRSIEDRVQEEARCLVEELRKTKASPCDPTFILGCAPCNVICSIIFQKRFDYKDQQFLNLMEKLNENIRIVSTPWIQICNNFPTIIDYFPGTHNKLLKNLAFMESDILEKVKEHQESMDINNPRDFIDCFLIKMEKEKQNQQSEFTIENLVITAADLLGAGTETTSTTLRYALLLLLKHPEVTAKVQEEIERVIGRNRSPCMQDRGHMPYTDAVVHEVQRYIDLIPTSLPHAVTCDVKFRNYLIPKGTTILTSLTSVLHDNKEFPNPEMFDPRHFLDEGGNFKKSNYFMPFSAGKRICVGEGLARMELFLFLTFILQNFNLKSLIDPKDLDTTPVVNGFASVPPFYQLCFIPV
CYP2C9 activ: increases human cytochrome P450 2C9 activity; P11712; recombinant CYP2C9, luciferin-H conversion, luminescence; active compounds read high; factor 1 = untreated enzyme, 0 = blocked; activation factor at 5 µM; hit rate 1.4% among 96,000; AID 1024;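 active = activation factor of 2 or more for CYP2C9 at a 5 µM dose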
CYP2C9 inhib: human CYP2C9 inhibition; CYP2C9 Supersomes, luciferin-H conversion, luminescence; AID 777; hit rate 20% among 96,000; inhibition, % at 5 µM;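 active = blocking of liver enzyme CYP2C9 beyond about 50% at 5 µM, limit read from the data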
CYP2C19 activ: activators of human cytochrome P450 2C19 | recombinant CYP2C19, luciferin-H EGE luminescence; active compounds read high; 0 = fully inhibited enzyme, 1 = untreated enzyme | activation factor at 5 µM | 96,000 tested, under 10 active | AID 1025;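 active = activation factor of at least 2 at 5 µM in the primary screen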
A number is an active result; i = inactive. Shown are actives, neighbours in structure and some others; about 31% of the full set was active somewhere.

SMILES	CYP2C19 inhib	CYP2C9 activ	CYP2C9 inhib	CYP2C19 activ
CCCNC(=O)c1c(N)n(-c2cc(OC)cc(OC)c2)c2nc3ccccc3nc12	i	i	70.4	i
O=C(NCc1ccco1)c1cnn2c(C(F)F)cc(-c3ccccc3)nc12	i	i	57.8	i
COc1ccc(CCNC(=O)C2CCN(S(=O)(=O)c3cnc[nH]3)CC2)cc1OC	i	i	73	i
CC(C)OC(=O)Cn1c(=O)oc2ccccc21	i	i	i	i
CCOC(=O)c1c(NC(=O)CSc2nnc(-c3ccncc3)n2Cc2ccco2)sc(C)c1C	84	i	87	i
Nc1nc(Cl)cc(Sc2ccc3ccccc3c2)n1	i	i	i	i
CCCCC(=O)NCCc1cc2c(OC)ccc(OC)c2[nH]c1=O	i	2.3	i	i
CCC(=O)N(Cc1cc2cc(OC)ccc2[nH]c1=O)c1ccc(C)cc1C	i	i	55	i
O=C(NCc1ccco1)c1ccc(S(=O)(=O)c2cccc(S(=O)(=O)N3CCOCC3)c2)cc1	50.6	i	i	i
CCN1C(=O)C2(C(C#N)=C(N)Oc3c2c(C)nn3-c2ccccc2)c2ccccc21 (configuration not stated)	60.7	i	79.4	i
Cc1c(Br)cc(C(=O)N2CCN(CCO)CC2)c(C)c1C	i	i	i	i
COCc1cc(=O)[nH]c(Nc2nc(C)c3cc(OC)ccc3n2)n1	i	i	i	i
Clc1ccc(Cl)c(OCc2cc(-c3ccccc3Cl)on2)c1	i	i	i	i
CCOC(=O)N1CCC(NC(=O)CN(C)S(=O)(=O)c2cc3c(cc2Cl)NC(=O)CO3)CC1	i	i	56.4	i
COc1ccc(-c2nn(-c3ccccc3)cc2C(=O)Nc2nccs2)cc1	i	i	52	i
C=CCn1c(=N)c(C(=O)NCCCOC)cc2c(=O)n3ccccc3nc21	i	i	i	i
CC1(C)CC(=O)C=C(NCCc2ccc(S(N)(=O)=O)cc2)C1	i	i	i	i
CCOc1ccc(C(=O)COC(C)=O)cc1	i	i	i	i
Cc1noc(C)c1CSc1nc2ccccc2c(=O)n1-c1ccc(Cl)cc1	71	i	96	i
Cc1nc(SCc2c(F)cccc2Cl)c2c(=O)n(C)c(=O)n(C)c2n1	i	i	i	i
CCCC(C(=O)NCc1ccc(OC)cc1)N(Cc1ccco1)C(=O)c1snc(C(N)=O)c1N (configuration not stated)	60	i	i	i
Cc1nn(C)c(C)c1S(=O)(=O)N1CCCC(C(=O)N2CCN(c3ccccc3)CC2)C1 (configuration not stated)	58	i	i	i
O=C(Nc1c(-c2ccccc2)nc2ccccn12)c1ccco1	i	i	i	i
COc1cc(C2C(C(=O)OC(C)C)=C(C)Nc3ncnn32)cc(OC)c1OC (configuration not stated)	i	i	78	i
Cc1c(C(=O)OCC(C)C)[nH]c2c1C(=O)CC(c1cccs1)C2 (configuration not stated)	79.7	i	92.2	i
SMILES	CYP2C19 inhib	CYP2C9 activ	CYP2C9 inhib	CYP2C19 activ
CCCc1nnc(SCCSc2nnc(CCC)n2N)n1N	i	i	i	i
O=C(NCC1CCCCC1)c1ccco1	66	i	i	i
Cc1c(C(=O)NC2=NCCS2)oc2ccccc12	61.1	i	i	i
COC(=O)c1ccccc1OCCOc1ccccc1C(=O)OC	62	i	i	i
COc1ccc2c(=O)c3c(=O)n(Cc4ccco4)c(-c4ccccc4)nc3oc2c1	73	i	73	i
CCc1nc(NCCN2CCOCC2)c2oc3ccccc3c2n1	56.9	i	i	i
Nc1cc(-c2ccccc2)nn1S(=O)(=O)c1ccc(F)cc1	100	i	97	i
CC(=O)N(C)c1ccc(NC(=S)Nc2ccccc2)cc1	i	i	i	i
CCC(Sc1nc2ccccc2s1)C(=O)Nc1nnc(C)s1 (configuration not stated)	i	i	67	i
CCOC(=O)N1CCC(NC(=O)c2cc(S(=O)(=O)N3CCc4ccccc43)cn2C)CC1	i	i	i	i
COCCCNC(=O)c1ccc(CS(=O)(=O)c2ccc(Br)cc2)o1	i	i	i	i
CC(C)C(=O)Nc1ccc(NC(=S)NC(=O)c2ccc([N+](=O)[O-])cc2)cc1	i	i	i	i
CCOC(=O)c1cccc(NC(=O)CSc2nnnn2CC)c1	55	i	83	i
CCCn1c(N)c(N(C)C)c(=O)n(CC(=O)Nc2ccc(OC(F)(F)F)cc2)c1=O	i	i	i	i
Cc1c(Cl)cccc1N1C(=O)CC(N(O)c2ccccc2)C1=O (configuration not stated)	94	2.6	i	i
OC1(c2ccc(F)cc2)CCN(Cc2nnnn2Cc2cccs2)CC1	75.0	i	59.7	i
CC1CCCC(N2C(=O)NC(NC(=O)c3ccco3)(C(F)(F)F)C2=O)C1C (configuration not stated)	63	i	i	i
CS(=O)(=O)N(CC(=O)N1CCN(c2ccccc2F)CC1)c1cc(C(F)(F)F)ccc1Cl	i	i	i	i
CCCC(=O)Nc1ccc(N2CCN(C(=O)c3cccs3)CC2)cc1	i	i	i	i
O=C1NC2(CCCCC2)C(=O)N1c1ccccc1	i	i	i	i
CCOC(=O)c1cc(-c2ccc(C)cc2)n(CCC(=O)NCCN(C)C)c1C	i	i	i	i
CN(C)C=NC(=O)c1ccc([N+](=O)[O-])c(CS(=O)(=O)c2ccc(Cl)cc2)c1	75	i	56	i
CCOc1ccc(Cl)cc1S(=O)(=O)n1cnc2ccccc21	95	i	i	i
CCNC(=O)CC1SC(=Nc2ccc(C)cc2)N(CC)C1=O (configuration not stated)	52.9	i	i	i
COC(=O)C1=C(C)N(C)C(C)=C(C(=O)OC)C1c1ccncc1	78	i	79	i
SMILES	CYP2C19 inhib	CYP2C9 activ	CYP2C9 inhib	CYP2C19 activ
COCCCn1c(SCC(=O)n2c(C)c(C)c3ccccc32)nnc1-c1ccoc1C	89	i	i	i
O=C(CSc1ncn[nH]1)Nc1ccccc1Sc1ccccc1	87	i	i	i
Cc1cccc(C)c1NC(=O)C1=C(O)c2ccccc2N(C)S1(=O)=O	i	i	i	i
CCn1c(SCC(=O)Nc2nc(C)cs2)nnc1-c1ccco1	i	i	i	i
O=C(C1CCCN(S(=O)(=O)c2cccc3nonc23)C1)N1CCN(c2ccccc2)CC1 (configuration not stated)	60	i	60	i
CCOc1ccccc1N(C(=O)c1snc(C(N)=O)c1N)C(C(=O)NC1CCCC1)c1ccco1 (configuration not stated)	i	i	i	i
CCc1nnc(NC(=O)CSc2nnc(-c3c[nH]c4ccccc34)n2CC)s1	i	i	57	i
O=C(CCN1C(=O)c2ccccc2S1(=O)=O)NCc1ccco1	i	i	i	i
COc1ccc(C(OC(=O)c2cccs2)C(=O)NCC2CCCO2)cc1 (configuration not stated)	63	i	i	i
Brc1c(OCCOCCn2cncn2)ccc2ccccc12	99	i	95	i
CCOCCC(=O)Nc1cc(Cl)ccc1OC	i	i	i	i
O=C(c1ccc2c(c1)OCO2)N1CCN(c2ccc(F)cc2)CC1	83.8	i	i	i
N#Cc1ccc(COC(=O)CSc2nnc(C3CCCCC3)n2N)cc1	i	i	i	i

High-throughput results deposited in PubChem BioAssay by Sanford-Burnham Center for Chemical Genomics.
